D2 PAM-1: HTS Assay for Positive Allosteric Modulators of the Human D2 Dopamine Receptor: Primary Screen for Potentiators. D(2) dopamine receptor (Homo sapiens), P14416. HEK293 T-REx D2, calcium flux, EC20 dopamine potentiation. potentiation, % at 10 µM. 340,000 compounds, 0.34% hits. AID 485347, 2010;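 active means potentiation over 3 SD above the plate norm, cut at about 30% in these data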; further: 0% is about no effect
Target sequence (P14416 whole entry, looked up): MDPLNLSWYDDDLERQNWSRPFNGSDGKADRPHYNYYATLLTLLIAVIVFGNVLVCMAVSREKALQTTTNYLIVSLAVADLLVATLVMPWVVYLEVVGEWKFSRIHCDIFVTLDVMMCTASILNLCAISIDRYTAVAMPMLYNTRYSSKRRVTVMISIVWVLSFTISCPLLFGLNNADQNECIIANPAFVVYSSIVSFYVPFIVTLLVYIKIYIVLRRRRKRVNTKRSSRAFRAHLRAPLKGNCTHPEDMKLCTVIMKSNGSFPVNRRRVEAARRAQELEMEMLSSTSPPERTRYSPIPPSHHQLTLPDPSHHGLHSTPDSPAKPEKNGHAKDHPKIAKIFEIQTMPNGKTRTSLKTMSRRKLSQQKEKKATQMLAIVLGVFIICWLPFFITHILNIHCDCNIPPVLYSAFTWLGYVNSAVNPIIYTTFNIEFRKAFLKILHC
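Potentiation of an EC20 dopamine calcium response measured kinetically over 180 s, after a preceding 180 s compound-only read flagging agonists. Cells: inducible Hek293 Trex D2 line, 4000/well, cultured overnight at 30 C before dye loading.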
D2 ag-1: Beta-Arrestin HTS for Positive Allosteric Modulators of the Human D2 Dopamine Receptor: Agonists | D(2) dopamine receptor (Homo sapiens), P14416 | DiscoveRx PathHunter D2 beta-arrestin, luminescence, 90 min; 100% = 57 uM dopamine signal | activation, % (test concentration not listed) | 360,000 compounds, 0.084% hits | AID 624465, 2012; in the data active means activation above about 40%
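Agonist mode: compounds alone added to overnight-plated D2 PathHunter cells for 90 min at 37 C, with 57 uM final dopamine (EC100) defining full response. Beta-arrestin recruitment detected by chemiluminescent reagent, read after 1 h at ambient temperature.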
D2 ag-2: HTS Assay for Allosteric Agonists of the Human D2 Dopamine Receptor: Primary Screen for Agonists; activation, % at 2 µM; HEK293 T-REx D2 cells, calcium flux agonist mode; 340,000 compounds, 0.53% hits; D(2) dopamine receptor (Homo sapiens), P14416;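 active means activation over 3 SD above normal in the single-dose calcium agonist read, cut at about 30% in these data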; further: 0% is about no effect
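In this primary screen, compounds producing a positive calcium signal within 180 s of addition to tetracycline-induced, force-coupled HEK293 Trex D2 cells are flagged; cells are dye-loaded with a no-wash calcium kit beforehand.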
D2 PAM-2: Beta-Arrestin HTS for Positive Allosteric Modulators of the Human D2 Dopamine Receptor: Potentiators; D(2) dopamine receptor (Homo sapiens), P14416; DiscoveRx D2 beta-arrestin cells, luminescence, 90 min; 100% = 57 uM dopamine signal; potentiation, % (test concentration not listed); 360,000 compounds, 0.23% hits; AID 624464, 2012; in the data active means potentiation above about 50%
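PathHunter D2 cells, attached overnight at 37 deg C, received compound in DMSO plus dopamine at EC20 (50 nM final) for 90 min at 37 deg C. Beta-arrestin recruitment was read as luminescence after 1 h with detection reagent at ambient temperature.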
D2 antagonist: HTS Assay for Allosteric Antagonists of the Human D2 Dopamine Receptor: Primary Screen for Antagonists | HEK293 TREx D2 cells, calcium flux, dopamine EC80 | inhibition, % at 10 µM | 340,000 compounds, 2% hits | AID 485344, 2010; in the data active means inhibition above about 30%; inactive means below that, where a call was filed; further: 0% is about no effect
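Inhibition of EC80 dopamine-driven calcium flux, recorded kinetically, defines activity here; cells are a tetracycline-induced HEK293 T-REx line expressing force-coupled D2.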
Numbers without * were called inactive; ? = inconclusive; nt = no result shown. This is a sample that favours compounds with a hit; in the whole collection about 2.4% have one here.

SMILES	D2 PAM-1	D2 ag-1	D2 ag-2	D2 PAM-2	D2 antagonist
CCOc1ccc(CN2CCCC(C(=O)c3ccccc3OC)C2)cc1 (stereo not drawn)	-23.6	7.0	0.4	-21.0	71.8*
Cc1ccccc1-n1c(C)nc2ccccc2c1=O	30.9*	-2.7	0.1	-1.9	-6.2
Cc1cccc(NC2=NCCCS2)c1C	-9.9	1.9	0.5	-6.0	38.4*
CCNC(=O)NC(=O)C(C)OC(=O)c1c(C)nn(Cc2ccccc2Cl)c1Cl (stereo not drawn)	-5.0	0.5	-1.2	-9.7	5.3
CCOC(=O)C1(CCc2ccccc2)CCN(Cc2cccc3c2OCO3)CC1	-22.8	-0.1	-0.4	-8.0	47.3*
ON1C2CCCCC2N(O)C1c1ccccc1F (stereo not drawn)	3.0	-4.1	0.6	-10.2	50.0*
Cc1ccc(Cn2cccc(C(=O)Nc3nnc(C)s3)c2=O)cc1	8.9	nt	20.1	nt	nt
O=C(CNC(=O)c1cccc(Cl)c1)Nc1ccc(Br)cc1C(=O)c1ccccc1	-10.7	1.4	0.9	-19.6	8.5
CCOC(=O)c1c(N)n(CCCOC(=O)c2ccco2)c2nc3ccccc3nc12	8.9	?	2.2	86.3*	13.7
O=c1c2ccccc2nc(/C=C\c2cccc(Br)c2)n1-c1ccc(O)cc1	5.6	nt	1.0	nt	nt
Cc1ccc(C(C)C)c(OCC(=O)N2CCN(CCc3ccncc3)CC2)c1	4.0	nt	0.2	nt	nt
O=C(COc1ccccc1F)N1CCN(Cc2cc(=O)n3nc(-c4ccccc4Cl)sc3n2)CC1	7.7	nt	0.4	nt	nt
O=c1[nH]c2ccccc2c(=O)n1-c1ccc(Cl)c(Cl)c1	-4.6	nt	-0.1	nt	nt
CCCN1CCc2cccc3c2[C@H]1Cc1ccc(O)c(O)c1-3	nt	121.2*	nt	135.6*	nt
CSc1ccc(CN2CCN(C(=O)Cc3ccccc3)CC2)cc1	nt	-6.2	nt	-9.5	nt
Nc1c(C(=O)NCc2ccco2)c2nc3ccccc3nc2n1CCN1CCCCC1	30.3*	-0.9	2.9	-9.5	-8.1
COc1cc(Br)cc(CN2CCN(C)CC2)c1O	-29.5	-1.2	-1.2	-18.1	5.2
CCNC(=O)NC(=O)C(C)OC(=O)c1c(C)nn(Cc2ccccc2)c1Cl (stereo not drawn)	1.1	1.3	-0.5	-3.2	40.4*
O=C(Nc1cc(C(F)(F)F)cc(C(F)(F)F)c1)c1cccn(Cc2ccccc2Cl)c1=O	-5.5	nt	1.6	nt	nt
CN1CC(C(=O)c2ccc(F)cc2)C(c2ccc(F)cc2)C1 (stereo not drawn)	-46.2	-7.9	0.6	-28.5	99.9*
Cc1cc(NCCN)nc2ccccc12	-20.9	-5.7	2.6	-20.3	57.8*
O=C(CNC(=O)c1ccc(Cl)cc1)Nc1ccc(Br)cc1C(=O)c1ccccc1	-21.5	1.4	-1.3	-18.4	34.4*
Cc1nc2ccccc2c(=O)n1-c1ccccn1	9.2	3.1	-1.4	2.4	35.1*
CC1=NN=C(c2ccc(N)cc2)c2cc3c(cc2C1)OCO3	-0.6	69.7*	1.2	27.7	-1.3
Cc1cccc(Cn2cccc(C(=O)Nc3nnc(C)s3)c2=O)c1	2.7	nt	-1.5	nt	nt
SMILES	D2 PAM-1	D2 ag-1	D2 ag-2	D2 PAM-2	D2 antagonist
Cc1ccc2c(c1)C1CN(C)CCC1N2S(=O)(=O)c1ccccc1 (stereo not drawn)	-14.8	-1.1	-1.2	-22.0	44.4*
O=[N+]([O-])c1cccc(CN2CCN(Cc3ccc(Cl)cc3)CC2)c1	-19.0	-2.5	-0.3	-20.9	50.5*
FC(F)(F)c1ccc2c(c1)N(CCCN1CCN(CCCl)CC1)c1ccccc1S2	-25.5	-2.1	0.6	-44.2	75.4*
Cc1cccc(-c2nc(CN3C(=O)CN=C(c4ccccc4)c4ccccc43)c(C)o2)c1	-9.7	nt	0.0	nt	nt
COc1ccc(C2CN(C)CC2C(=O)c2ccc(F)cc2)cc1Cl (stereo not drawn)	-35.3	-0.2	-0.5	-13.1	69.0*
O=C1Nc2ccccc2Sc2ccccc21	-0.9	-2.9	-0.2	-0.6	2.4
COc1ccc(Br)cc1C1SCC(=O)Nc2c1c(C)nn2-c1ccccc1C (stereo not drawn)	-5.5	nt	nt	nt	nt
CCc1ccc(-n2nc(C)c3c2NC(=O)CSC3c2ccc(C(=O)OC)cc2)cc1 (stereo not drawn)	-2.0	nt	-1.3	nt	nt
CC(=O)NC1=C(N2CC2C)C(=O)C(NC(C)=O)=C(N2CC2C)C1=O (stereo not drawn)	nt	9.7	nt	94.8*	nt
N#CC1(c2ccccc2)CCN(C2CC(=O)N(c3ccc(F)cc3)C2=O)CC1 (stereo not drawn)	30.9*	4.9	0.8	-4.9	-16.0
O=C1C=C(N2CC2)c2ccccc2C1=O	nt	50.8*	nt	4.3	nt
Cc1cccc(C2CC(=O)Oc3c2c(=O)oc2ccccc32)c1 (stereo not drawn)	0.5	nt	nt	nt	nt
O=C1CN=C(c2ccccc2)c2cc(Cl)ccc2N1Cc1ccc(Cl)cc1	4.6	nt	1.1	nt	nt
COc1ccc(CC2c3cc(OC)c(OC)cc3CCN2C)cc1OC (stereo not drawn)	nt	6.1	nt	-5.9	nt
Cc1ccc(-c2nc(CN3C(=O)CN=C(c4ccccc4Cl)c4cc(Cl)ccc43)c(C)o2)cc1	2.1	nt	2.8	nt	nt
Cc1cc(C)cc(-n2c(=O)[nH]c3ccccc3c2=O)c1	2.3	nt	0.9	nt	nt
O=C(/C=C/c1c[nH]c2ccccc12)c1c(O)n(CCc2ccccc2)c(=O)[nH]c1=O	-7.0	-0.8	40.4*	-2.7	36.6*
CSCCC(c1nnnn1-c1ccc2c(c1)OCCO2)N1CCC(n2c(=O)[nH]c3ccccc32)CC1 (stereo not drawn)	nt	3.7	nt	65.0*	nt
Cc1nn(CC(C)C)c(Cl)c1C(=O)NC1CCCCC1	2.5	-3.4	0.2	22.1	30.2*
CCN(CC)c1ccc(CN2CC=C(c3ccc(F)cc3)CC2)cc1	-23.8	-1.3	0.0	-44.1	40.7*
O=[N+]([O-])c1cccc(CCl)c1	-4.0	-6.4	0.0	-30.1	-0.1
CC(C)(C)C(=O)OC[N+](C)(C)CCOC(=O)C(O)(c1ccccc1)C1CCCC1 (stereo not drawn)	-7.8	10.6	-0.3	-15.4	19.4
COc1cccc(CNCCc2c[nH]c3ccccc23)c1OC	-20.9	-3.0	-0.2	-26.1	52.2*
CCN(CC)c1ccc(/C=C/[N+](=O)[O-])cc1	-7.2	-3.5	57.2*	4.2	1.3
COc1cccc(CNCCc2c[nH]c3ccccc23)c1	-20.9	3.4	1.8	-23.3	46.3*
O=C(CN1CC=C(c2ccccc2)CC1)Nc1c(Cl)cccc1Cl	-22.9	-3.8	27.4	-28.7	7.2
